Assay [1] can be described thus: qHTS assay for measurement of the activity of small molecule inhibitors on Zika virus induced Caspase-3 activity in human iPSC derived neural progenitor cells (hNPCs) (AID 1224857). Further: nearly all actives have a fitted effect of over 65% in size. Further: potency means the concentration at half of the fitted maximal effect. The method in brief: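 hNPCs seeded 350 cells/well, cultured 16–20 h; compounds added 1 h before ZIKV (2 FFU/cell), 37 C 6 h. Caspase-Glo 3/7 luminescence after 30 min RT; % inhibition from induction scaled to uninfected (0%) and infected (100%) wells.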
In general terms: In qHTS, concentration-response curves come from the screen itself.

Assay [2] is described as follows: qHTS assay for small molecule agonists of the antioxidant response element (ARE) signaling pathway measured by Nrf2-dependant transcriptional activity (AID 720636; active means well fitted curve in the direction sought with a large enough effect in the repeat runs; an effect the other way counts as inactive or inconclusive; further: % of control where 0% means no effect). In outline:
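ARE-luc HepG2 cells carrying an Nrf2-responsive luciferase reporter were plated in medium with 1% dialyzed FBS, left 6 hr at 37 C to attach, then exposed to compound for 16 hr. Luciferase luminescence was read after ONE-Glo addition.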

Assay [3] can be described thus: qHTS assay for small molecule antagonists of the retinoid-related orphan receptor gamma (ROR-gamma) signaling pathway - cell viability counter screen (AID 720652; active means well fitted curve in the direction sought with a large enough effect in the repeat runs; an effect the other way counts as inactive or inconclusive;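 further: CHO reporter cells with doxycycline-induced ROR-gamma expression; series mostly up to about 92 µM; compound exposure lasted 16 hr before ATP read; on the % scale 0 is the no-effect control and ±100 the full control effect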). In outline:
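Steps: seed CHO cells bearing TET-inducible ROR and ROR response element-luciferase; rest 5 hr at 37 C; add compound, then doxycycline; incubate 16 hr; add CellTiter-Glo and read luminescence as ATP-based viability.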

Assay [4] can be described thus: qHTS assay for small molecule agonists of the antioxidant response element (ARE) signaling pathway measured by Nrf2-dependant transcriptional activity - cell viability counter screen (AID 720653; active means well fitted curve in the direction sought with a large enough effect in the repeat runs; an effect the other way counts as inactive or inconclusive; further: on the % scale 0 is the no-effect control and ±100 the full control effect). The following applies: ARE-bla HepG2 viability, CellTiter-Glo ATP luminescence, 16 h; hits give low values. The method in brief: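 ARE-bla HepG2 cells (2,000/well) rested 5 hrs at 37C/5% CO2, then exposed to compounds in DMSO for 16 hrs. Viability was read in the same wells as intracellular ATP by luminescence, 30 min at room temperature after reagent addition.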

The nature of assay [5]: qHTS Assay for Identifying Gametocytocidal Compounds (AID 743244). Further: potency means the concentration at half of the fitted maximal effect.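 On max response: on the % scale 0 is the no-effect control and ±100 the full control effect; actives lower the fluorescent signal which means gametocytes are killed.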 The following applies: P. falciparum 3D7 stage III-V gametocytes, alamarBlue, 72 h; max response: hits give low values. In outline:
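P. falciparum 3D7 stage III–V gametocytes (20,000 cells/well) were exposed to compounds for 72 h at 37 °C, 5% CO2. AlamarBlue was then added for 24 h; decreased resorufin fluorescence (Ex 525/Em 598 nm) indicated loss of viability.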

A short description of assay [6]: qHTS assay for cell viability of HEK293 cells (AID 743288). Further: on the % scale 0 is the no-effect control and ±100 the full control effect; nearly all actives have a fitted effect of over 50% in size. The following applies: ATP luminescence (CellTiter-Glo), 18 h, hits give low values. In outline:
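ATP luminescence (CellTiter-Glo) reports metabolically competent cell number after parental HEK293 cells, 2,000/well, were treated with DMSO-dissolved compounds for 18 h at 37 C; reagent incubation 30 min, room temperature.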

Assay [7] can be described thus: qHTS assay for cell viability of the p53RE-bla HCT-116 cell line (AID 743292). Further: on the % scale 0 is the no-effect control and ±100 the full control effect; nearly all actives have a fitted effect of over 55% in size. In outline:
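CellSensor p53RE-bla HCT-116 cells, 4,000/well, preincubated 5 h at 37 C, then exposed to compounds in DMSO for 16 h at 37 C. Viability read as CellTiter-Glo luminescence (intracellular ATP) after 30 min at room temperature.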

Assay [8] is described as follows: qHTS for compounds that reverse cellular toxicity of Amyloid beta (A-beta) peptide in yeast: LOPAC Validation Assay (AID 720559).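 Further: plate controls were DMSO for no effect and equimolar ferric chloride plus clioquinol rescue for full effect.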 In outline: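 OD600 growth readout after 48 hr at 30 C; A-beta-toxic yeast plus pinned compounds in medium. Normalization: DMSO = negative, equimolar FeCl3 + clioquinol = positive.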
Assay [9] can be described thus: qHTS for Activators of Parkin Expression: LOPAC Validation Assay (NLuc Reporter) (AID 720572;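 further: 0% = DMSO and 100% = positive control compound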). The method in brief:
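Cells harboring the Parkin-promoter coincidence reporter were treated for 24 h at seven concentrations. NLuc output was measured sequentially after the FLuc channel and scaled between DMSO and positive control values.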

A short description of assay [10]: qHTS for Activators of Parkin Expression: LOPAC Validation Assay (FLuc Reporter) (AID 720573;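 further: 0% = DMSO and 100% = positive control compounds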). In outline: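 FLuc luminescence read-out from a neuronal line expressing a Parkin-promoter-driven coincidence reporter. Cells treated 24 h at 37 C, 5% CO2 with compounds at 7 concentrations; signal increase normalized to DMSO and positive control.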
Assay [11] addresses T1, Hexokinase-4 (Homo sapiens) + Glucokinase regulatory protein (Homo sapiens) (UniProt P35557+Q14397). As to the kind of experiment: qHTS assay for inhibitors of recombinant human GCK-GKRP interaction: Diaphorase-coupled assay (AID 743205). In outline:
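Resorufin fluorescence (525/590 nm), read each minute over 30 min, reports GCK activity coupled via G6PDH and diaphorase. Reaction: 10 nM GST-GCK, 10 nM FLAG-GKRP, 5 mM glucose, 0.4 mM ATP, 0.15 mM NADP+, 0.1 mM resazurin.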

For assay [12], the target named is T1, Hexokinase-4 (Homo sapiens) + Glucokinase regulatory protein (Homo sapiens). In words: qHTS assay for inhibitors of recombinant human GCK-GKRP interaction: ADP-Glo assay (AID 743206).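 Further: plate controls were DMSO plus enzyme for no effect and no enzyme for full effect.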 In outline: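 Pin-transferred compounds meet a 15 nM GST-GCK/15 nM FLAG-GKRP/2 uM S6P mix (dispense concentrations). ATP is then added to 0.4 mM final with 5 mM glucose, and the reaction runs 60 min at room temperature. ADP is quantified luminescently.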

For assay [13] the target is unchanged. As to the kind of experiment: qHTS assay for inhibitors of recombinant human GCK-GKRP interaction: HTRF assay (AID 743207).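 Further: 0% = DMSO with GCK present and -100% = DMSO wells lacking GCK.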 The method in brief:
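HTRF read-out (ex 320 nm; 615/665 nm emission) after 60 min RT equilibration of 5 nM GST-GCK, 5 nM FLAG-GKRP, 2 uM S6P, compound and anti-FLAG/anti-GST detection antibodies; signal normalized between DMSO wells with and without GCK.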

Unmarked numbers belong to inactive results. Results filed as inconclusive are left out. Activity calls are given as the source filed them. Unless noted, the call rests on the fitted dose curve; in most records, active means well fitted curve in the direction sought with a large enough effect; inconclusive means small, poorly fitted or top-dose-only effect, or another doubt; inactive means no such curve, though single readings can be large; an effect the other way counts as inactive or inconclusive.

T1 sequence (P35557 whole entry, looked up): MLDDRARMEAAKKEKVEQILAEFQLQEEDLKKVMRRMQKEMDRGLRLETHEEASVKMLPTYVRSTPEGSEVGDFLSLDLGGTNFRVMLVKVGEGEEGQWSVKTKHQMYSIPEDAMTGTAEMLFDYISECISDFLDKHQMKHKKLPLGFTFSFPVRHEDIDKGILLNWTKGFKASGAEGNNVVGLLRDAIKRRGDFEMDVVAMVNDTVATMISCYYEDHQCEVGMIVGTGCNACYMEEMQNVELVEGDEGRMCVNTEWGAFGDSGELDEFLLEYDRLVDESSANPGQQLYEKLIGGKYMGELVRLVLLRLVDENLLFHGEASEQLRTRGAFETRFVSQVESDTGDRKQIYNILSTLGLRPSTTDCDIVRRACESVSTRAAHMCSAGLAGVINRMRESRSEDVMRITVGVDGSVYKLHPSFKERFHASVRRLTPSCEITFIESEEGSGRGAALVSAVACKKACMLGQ
T1 sequence (Q14397 whole entry, looked up): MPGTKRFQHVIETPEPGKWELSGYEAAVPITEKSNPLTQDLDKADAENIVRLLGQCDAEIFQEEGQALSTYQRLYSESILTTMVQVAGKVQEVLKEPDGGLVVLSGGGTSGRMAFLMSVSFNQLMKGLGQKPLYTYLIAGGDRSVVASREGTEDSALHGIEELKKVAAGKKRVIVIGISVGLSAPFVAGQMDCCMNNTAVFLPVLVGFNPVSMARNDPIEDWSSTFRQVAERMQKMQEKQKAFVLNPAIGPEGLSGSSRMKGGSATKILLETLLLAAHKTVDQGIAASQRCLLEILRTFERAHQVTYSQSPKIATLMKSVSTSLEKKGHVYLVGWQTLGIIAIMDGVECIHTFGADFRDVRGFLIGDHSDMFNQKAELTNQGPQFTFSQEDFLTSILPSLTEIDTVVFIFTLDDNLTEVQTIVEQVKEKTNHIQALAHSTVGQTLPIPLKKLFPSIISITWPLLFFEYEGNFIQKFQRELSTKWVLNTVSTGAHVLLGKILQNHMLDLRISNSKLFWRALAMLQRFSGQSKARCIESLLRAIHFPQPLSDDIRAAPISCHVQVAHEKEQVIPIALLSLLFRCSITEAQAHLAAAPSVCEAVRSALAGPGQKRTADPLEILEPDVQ

Regarding `NC(N)=NN=C(/C=C/c1ccc([N+](=O)[O-])o1)/C=C/c1ccc([N+](=O)[O-])o1`, the Potency in assay [1] is 31.6 µM (active).

Regarding `C=C[C@H]1CN2CC[C@H]1C[C@H]2[C@H](O)c1ccnc2ccc(OC)cc12`, the Potency result in assay [1] is “inactive”.

Regarding `Cc1ccc(O)c([C@H](CCN(C(C)C)C(C)C)c2ccccc2)c1`, the Potency result in assay [1] is “inactive”.

As for `COc1cc(C)nc(-n2nc(C)cc2OC)n1`, the Potency result in [1] was “inactive”.

Consider `O=C(O)c1ccc(S(=O)(=O)N(Cl)Cl)cc1`, for which the outcome in assay [2], in assay [3] and in assay [7] was inactive. For the same compound, the max response in assay [4] was 7.82%; in assay [5], -8.91%; in [6], 0.513%. Moreover, the Potency entry in assay [1] is “inactive”.

For the compound `CC(C)(Cc1c[nH]c2ccccc12)NCC(O)COc1ccccc1C#N` (stereo unspecified), the Potency result in assay [1] was “inactive”.

With `Cc1cc2c(OCC(CNC(C)(C)C)OC(=O)c3ccccc3)cccc2[nH]1` (stereo unspecified), the Potency entry in [1] is “inactive”.

Consider `CCCCCCCCCCCCCCCCO`, for which the compound was called inactive in assay [2]. Moreover, the values for the max response in assay [4], in assay [5] and in [6] were -4.14%, 19.3% and -3.2%, respectively. In addition, the Potency entry in assay [1] is “inactive”.

Regarding `CCOc1ccccc1C(N)=O`, the result in assay [2], in [3] and in assay [7] was inactive. For the same compound, the max response in assay [4] was 5.3%; in [5], 14%; in assay [6] it was 9.95%. In addition, in assay [1], the Potency entry was “inactive”.

`CC(C)(C)NC[C@H](O)COc1nsnc1N1CCOCC1`: the compound was called inactive in [8], in assay [9], in [10], in assay [11], in assay [12] and in assay [13]. Also, the max response in assay [5] was -3.64%. For the same compound, in [1], the Potency entry was “inactive”.

Consider `O=C(CN1CCN(Cc2ccc3c(c2)OCO3)CC1)N1c2ccccc2Sc2ccccc21`, for which the Potency entry in [1] was “inactive”.

Take `CC(=O)OCC1=C(C(=O)O)N2C(=O)[C@@H](NC(=O)CSc3ccncc3)[C@H]2SC1`: the max response in [5] is -9.74%. For the same compound, the Potency result in assay [1] was “inactive”.

With `COc1cc(C(=O)N2CCCCCCC2)cc(OC)c1OC`, the max response in assay [5] was 12.8%. Besides, the Potency entry in assay [1] is “inactive”.

For `N#C/C(=C1\SCC(c2ccccc2Cl)S1)n1ccnc1` (stereo unspecified), in assay [5], the max response is 17.4%. In addition, the Potency result in [1] is “inactive”.

Turning to `O=C1OC(CN2CCOCC2)CN1/N=C/c1ccc([N+](=O)[O-])o1` (stereo unspecified), the max response in [5] is -7.98%. The Potency result in assay [1] is “inactive”.

Consider `O=C(O)C1(C(=O)O)CCC1.[NH2-].[NH2-].[Pt+2]`, for which the max response in assay [5] was -10.4%. In addition, the Potency entry in assay [1] was “inactive”.

For `Oc1c(Cl)cc(Cl)c(Cl)c1Cc1c(O)c(Cl)cc(Cl)c1Cl`, the compound was called inactive in assay [2] and in assay [7]. The max response in assay [5] was 14.7%. In addition, the Potency result in assay [1] was “inactive”.

For `O=C1C(CCS(=O)c2ccccc2)C(=O)N(c2ccccc2)N1c1ccccc1` (stereo unspecified), in [5], the Potency was 0.0089 µM (active). Moreover, the Potency result in assay [1] is “inactive”.

`CC1CCc2c(N3CCC(O)CC3)c(F)cc3c(=O)c(C(=O)O)cn1c23` (stereo unspecified): in [5], the max response was 21.4%. The Potency entry in assay [1] is “inactive”.

As to `N#CCC(=O)NN`, in [5], the max response is -7.78%. Also, the Potency entry in assay [1] is “inactive”.

As for `CC(=O)O[C@H]1C[C@@H]2CC[C@@H]3[C@H](CC[C@@]4(C)[C@H]3C[C@H]([N+]3(C)CCCCC3)[C@@H]4OC(C)=O)[C@@]2(C)C[C@@H]1N1CCCCC1`, the max response in [5] was -2.39%. The Potency result in assay [1] is “inactive”.

Turning to `CCC(CC)(CC(=O)Nc1cccc(/C=C/c2nc(C3CCC3)cs2)c1)C(=O)O`, in assay [5], the max response is 48.4%. For the same compound, in assay [1], the Potency entry was “inactive”.

Regarding `O=C(O)Cc1csc(-c2ccc(Cl)cc2)n1`, in assay [5], the max response was -4.61%. In assay [1], the Potency entry is “inactive”.

With `CC(=O)O[C@]1(C(C)=O)CC[C@H]2[C@@H]3C=C(Cl)C4=CC(=O)CC[C@]4(C)[C@H]3CC[C@@]21C`, in assay [5], the max response is -7.79%. For the same compound, the Potency entry in assay [1] is “inactive”.

For the compound `O[C@@H](c1cc(C(F)(F)F)nc2c(C(F)(F)F)cccc12)[C@H]1CCCCN1`, in [5], the Potency is 1.05 µM (active). In assay [1], the Potency entry was “inactive”.

Take `C=CCN1CCc2nc(N)sc2CC1`: the max response in [5] was 14.4%. Besides, the Potency entry in assay [1] is “inactive”.

On to `Cc1nc(-c2ccc(Cl)cc2)oc1COC(C)(C)C(=O)O`, for which the max response in assay [5] is -2.69%. In assay [1], the Potency entry is “inactive”.

In the case of `O=C(Nc1ncc([N+](=O)[O-])s1)c1cccs1`, the max response in assay [5] is 35.1%. The Potency result in assay [1] is “inactive”.

`COc1ccc(C(Cl)=C(c2ccc(OC)cc2)c2ccc(OC)cc2)cc1`: the outcome in assay [2] and in assay [7] was inactive. Besides, the max response in [4] is -11.1%; in assay [5], 5.06%; in assay [6] it was -29.7%. Further, the Potency entry in assay [1] is “inactive”.

As for `COc1ccc2c(c1)c1c3n2CCN(C)C3=NCC1`, the max response in [5] was 18.4%. The Potency result in assay [1] is “inactive”.

As for `CCC(Cc1c(I)cc(I)c(N)c1I)C(=O)O` (stereo unspecified), in [5], the max response was 3.24%. Further, the Potency result in assay [1] was “inactive”.

`OCCOCCN1CCN(C2=Nc3ccccc3Sc3ccccc32)CC1`: in [5], the max response is -0.0618%. Further, the Potency result in assay [1] is “inactive”.

For `C=C[C@@]1(C)CC(=O)[C@]2(O)[C@@]3(C)[C@@H](O)CCC(C)(C)[C@@H]3[C@H](O)[C@H](OC(C)=O)[C@@]2(C)O1`, the results for the max response in assay [4], in assay [5] and in assay [6] were 4.11%, -8.6% and -8.77%, respectively. Moreover, the result in assay [7] was inactive. The Potency entry in assay [1] is “inactive”.

For `Cc1cccc(C)c1NC(=O)CN1CCCCCC1`, the max response in [5] was 3.55%. In addition, the Potency entry in [1] is “inactive”.

Regarding `CN(C)C(=O)Nc1ccc(Cl)c(Cl)c1`, the max response in assay [4] was 12.2%; in assay [5], -3.3%; in [6], -11.4%. In addition, the compound was classed as inactive in assay [7]. The Potency result in [1] is “inactive”.

As to `CN1CCC(OC(c2ccccc2)c2ccccc2)CC1`, the max response in assay [5] is -7.17%. In assay [1], the Potency entry was “inactive”.

Regarding `CCN(CC)CCOc1ccc2c(c1)C(=O)c1cc(OCCN(CC)CC)ccc1-2`, the Potency in assay [5] was 12.6 µM (active). Also, the Potency entry in assay [1] was “inactive”.

Take `CC1(COc2ccc(CC3SC(=O)NC3=O)cc2)CCCCC1` (stereo unspecified): the max response in assay [4] was -9.6%; in assay [5] it was 2.09%; in assay [6] it was -6.86%. Also, the Potency entry in [1] is “inactive”.

With `CN1CCC[C@@H]1CCO[C@](C)(c1ccccc1)c1ccc(Cl)cc1`, the max response in [5] was -0.809%. The Potency result in [1] was “inactive”.

For `OC[C@H]1O[C@@H](Oc2ccc(O)cc2)[C@H](O)[C@@H](O)[C@@H]1O`, the max response in [5] was 0.374%. For the same compound, the Potency result in assay [1] is “inactive”.

The values are drawn from PubChem BioAssay (NCATS).
